Source: PubChem (several laboratories)
Shown are actives, neighbours in structure and some others; about 1.3% of the full set was active somewhere.
ADAM17 inh = inhibits human ADAM17. P78536. recombinant ADAM17, EDANS/DABCYL FRET peptide cleavage. inhibition, % at 6.95 µM. hit rate 0.83% among 370,000. AID 720648;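 active = inhibition above the mean of compounds lying between control limits plus 3 SD, set per campaign, cut at about 8.5% in these data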;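 note: 0% = DMSO-only wells as the low control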
GC-A act = GC-A (human) enzyme activation; activation, % at 10 µM; HEK293 GC-A cells, cGMP TR-FRET, EC30 ANP; 0% at EC30 ANP, 100% saturating ANP; hit rate 0.14% among 370,000; P16066; in the data active = activation above about 40%
Target sequence (P16066 whole entry, looked up): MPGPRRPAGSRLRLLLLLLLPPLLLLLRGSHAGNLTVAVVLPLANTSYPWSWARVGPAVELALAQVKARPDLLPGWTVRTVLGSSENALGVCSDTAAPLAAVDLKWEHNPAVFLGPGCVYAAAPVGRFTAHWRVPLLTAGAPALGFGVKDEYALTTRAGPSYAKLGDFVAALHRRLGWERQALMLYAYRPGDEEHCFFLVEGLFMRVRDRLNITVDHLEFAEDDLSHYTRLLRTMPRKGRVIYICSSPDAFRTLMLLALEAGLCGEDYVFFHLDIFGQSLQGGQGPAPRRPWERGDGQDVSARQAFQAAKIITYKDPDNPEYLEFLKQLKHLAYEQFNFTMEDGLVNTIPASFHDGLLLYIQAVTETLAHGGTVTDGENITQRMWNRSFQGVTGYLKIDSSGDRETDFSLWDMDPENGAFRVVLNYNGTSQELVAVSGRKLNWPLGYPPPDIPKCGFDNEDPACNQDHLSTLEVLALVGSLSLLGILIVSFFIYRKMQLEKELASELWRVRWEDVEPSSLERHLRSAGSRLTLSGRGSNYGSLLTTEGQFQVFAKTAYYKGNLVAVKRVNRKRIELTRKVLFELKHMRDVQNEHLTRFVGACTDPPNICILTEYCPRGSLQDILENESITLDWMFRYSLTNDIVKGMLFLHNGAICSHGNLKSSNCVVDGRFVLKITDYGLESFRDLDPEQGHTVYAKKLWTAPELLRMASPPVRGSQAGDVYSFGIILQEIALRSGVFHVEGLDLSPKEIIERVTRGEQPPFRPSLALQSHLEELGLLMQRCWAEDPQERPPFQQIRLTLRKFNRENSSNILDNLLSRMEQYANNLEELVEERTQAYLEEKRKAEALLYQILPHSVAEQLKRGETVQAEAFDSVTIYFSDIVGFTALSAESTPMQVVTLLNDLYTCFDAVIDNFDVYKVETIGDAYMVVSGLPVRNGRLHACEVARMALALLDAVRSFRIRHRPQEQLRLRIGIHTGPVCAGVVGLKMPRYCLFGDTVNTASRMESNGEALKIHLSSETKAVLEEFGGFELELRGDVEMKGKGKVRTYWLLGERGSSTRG
ADAM10 inh = inhibits human ADAM10 | O14672 | recombinant ADAM10, EDANS/DABCYL FRET peptide cleavage, 3 h | inhibition, % at 7 µM | hit rate 0.62% among 370,000 | AID 720582;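 active = inhibition above a per-campaign cutoff equal to the mean of compounds falling between control-based bounds plus 3 SD, cut at about 20% in these data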;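 note: 0% = DMSO wells while the 100% control is not disclosed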
GC-B act = GC-B (human) receptor activation. P20594. HEK293-GC-B cells, CNP EC30, cGMP TR-FRET; 0% at EC30 CNP, 100% saturating CNP. activation, % at 10 µM. hit rate 0.11% among 370,000;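 active = activation at 10 µM reaching about 35% in either raw or pattern-adjusted values, limit read from the data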
ADAM10 ctr = counter-screen for ADAM17 exosite inhibitors: inhibitors of human ADAM10; AID 743256; inhibition, % at 6.95 µM; recombinant ADAM10, EDANS/DABCYL FRET peptide cleavage, 3 h; shares compounds with ADAM17 inh; hit rate 47% among 2,900;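 active = mean inhibition over the triplicate runs exceeds the activity threshold set in the earlier primary screen, cut at about 20% in these data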;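 note: 0% = DMSO wells and 100% = marimastat wells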
ADAM17 confirm = human ADAM17 inhibition, confirmation | recombinant ADAM17, EDANS/DABCYL QFRET peptide cleavage | hit rate 65% among 2,900 | inhibition, % at 6.95 µM | shares compounds with ADAM17 inh;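 active = mean inhibition across replicates above the hit cutoff set in the primary screen, cut at about 8.5% in these data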;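 note: 0% = DMSO wells and 100% = marimastat wells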
The depositor's hits bear a star; / = no result given.

SMILES	ADAM17 inh	GC-A act	ADAM10 inh	GC-B act	ADAM10 ctr	ADAM17 confirm
O=C(CSc1ncn[nH]1)Nc1ccc2c(c1)CCC2	8.8*	1	11	-7	10	4
CCOC(=O)C1(C)CCCCCN1C(=O)c1ccc(OC)c(C(F)(F)F)c1 (centres undefined)	8.7*	-3	6	0	-3	-2
O=C(c1ccccc1)c1ccc(C(=O)N2CCN(c3ccc(O)cc3)CC2)cc1	8.7*	-3	2	-14	-4	1
Cc1cc(C)n(CCNC(=O)C2CCC(=O)N(CCc3cccc(F)c3)C2)n1 (centres undefined)	-1	2	13	6	/	/
COc1cc(CN2C[C@@H](CO)O[C@@H](n3cnc4c(N5CCN(c6ccccc6)CC5)ncnc43)C2)cc(OC)c1OC	9.1*	-2	5	-3	0	3
Cc1ccc(S(=O)(=O)N(C)CC(=O)N(CC(C)C)C2CCS(=O)(=O)C2)cc1 (centres undefined)	0	1	6	0	/	/
COc1ccc(/C=N/NC(=O)c2ccn[nH]2)cc1COc1ccc(F)cc1	4	-4	9	-4	/	/
Cn1cnnc1SCC(=O)c1cccc([N+](=O)[O-])c1	8.7*	-1	10	0	2	3
COc1ccc(OC)c(-c2cc(C(=O)Nc3sc4c(c3C#N)CCC(C)C4)c3ccccc3n2)c1 (centres undefined)	-1	-1	-4	0	/	/
OC(c1ccc(-c2ccccc2)cc1)c1ncc(-c2ccc(F)cc2)[nH]1 (centres undefined)	11*	-4	19	-5	23*	12*
CCOC(=O)C1=C(c2ccccc2)NC(=O)NC1c1cc(Br)c(O)c(OC)c1 (centres undefined)	10*	-42	-1	-15	13	3
C[C@H](CO)N1C[C@H](C)[C@@H](CN(C)S(=O)(=O)c2cccs2)Oc2ccc(NC(=O)Nc3ccc4c(c3)OCO4)cc2C1=O	3	4	0	-4	/	/
Cc1ccc(Cl)cc1N(CC(=O)Nc1cccc(N(C)S(C)(=O)=O)c1)S(C)(=O)=O	-2	-1	0	0	/	/
Cc1ccc(C)c(NC(=O)CN(C)C(=O)c2ccc(COc3ccccc3)cc2)c1	11*	3	7	3	7	6
CCOc1ccc(/C=N/OCC(=O)Nc2ccc(OCc3ccccc3)cc2)cc1OC	-1	1	4	-1	/	/
Cc1ccc(S(=O)(=O)N2C3CCCCC3O[C@H]2CC(=O)c2ccc(F)cc2)cc1 (some centres undefined)	9.6*	2	13	1	9	6
O=C(CCC(=O)Nc1ccccc1)NCCO	11*	-4	3	8	-8	-2
O=C(CN1C(=O)/C(=C/c2ccccc2)Sc2ccccc21)NCCCN1CCOCC1	4	2	-3	4	/	/
Cc1cc(NC(=O)CSCC(=O)N(c2cccc(Cl)c2)C(C(=O)NC2CCCCC2)c2ccc(O)c(O)c2)no1 (centres undefined)	9.5*	-2	8	-7	-2	5
C[C@]12CCC(=O)C=C1CC[C@@H]1[C@@H]2[C@@H](O)C[C@@]2(C)[C@H]1CC[C@]2(O)C(=O)COC(=O)CCC(=O)O	8.8*	-1	3	5	4	3
CCN(CC)C1Oc2cc3c(cc2C(c2cc(OC)c(OC)c(OC)c2)C1C)OCO3 (centres undefined)	9.9*	-6	9	4	11	9.9*
COc1ccccc1C(=O)N(CCN(C)C)c1nc2cc(C)cc(C)c2s1	-1	-13	1	-15	/	/
CCCCCCOc1ccc(N2C(=O)CC(S/C(N)=N/N=C(\C)c3cccs3)C2=O)cc1 (centres undefined)	-4	-3	6	-2	/	/
Cc1cc(S(=O)(=O)NCc2ccccc2)ccc1OCC(=O)Nc1cccc([N+](=O)[O-])c1	8.7*	-4	18	-5	35*	22*
C[C@H](NC(=O)c1ncn2c1C(=O)N[C@@H](C)C2)c1ccccc1	-5	2	-17	2	/	/
SMILES	ADAM17 inh	GC-A act	ADAM10 inh	GC-B act	ADAM10 ctr	ADAM17 confirm
CC(C)(C)c1cc(C(=O)NNc2cc(C(F)(F)F)ccc2Cl)n(Cc2ccccc2)n1	10*	6	19	0	27*	10*
COCCNC(=O)C(=O)c1c(-c2ccccc2)[nH]c2ccccc12	-4	-4	3	4	/	/
CC(C)C(C(=O)NCc1ccco1)N(Cc1ccco1)C(=O)CNS(=O)(=O)c1ccccc1 (centres undefined)	-1	1	-4	2	/	/
O=C(C1CCCCC1)N1C[C@H](n2cc(-c3ccc(F)cc3)nn2)[C@@H](O)C[C@@H]1c1ccc(Cl)cc1	4	-14	9	-8	/	/
CCOc1ccc(N(CC(=O)Nc2ccc(Br)cc2)S(C)(=O)=O)cc1	4	-1	11	-2	/	/
CC[C@]12c3[nH]c4cc(CCC(=O)N(C)C)ccc4c3CCN1C(=O)[C@@H](CC(=O)NC(C)(C)C)C[C@@H]2C(=O)N1CCN(C(=O)c2ccco2)CC1	-7	2	-8	-1	/	/
O=S(Cc1ccc(Br)cc1)Cc1nnc(SCc2ccc(Cl)cc2)n1-c1ccccc1 (centres undefined)	8.6*	-13	18	-13	27*	15*
CC(C)OCCCNC(=O)CN1CCN(Cc2ccc(Cl)cc2)C1=O	-3	2	9	1	/	/
CCCCC(=O)NC(c1cccc([N+](=O)[O-])c1)c1ccc2cccnc2c1O (centres undefined)	9.6*	-6	18	-5	25*	17*
CCOC(=O)[C@]12CCCC=C1N(CCc1ccc(OC)c(OC)c1)C(=O)[C@H](CC(=O)NCc1ccccc1)C2	-1	3	2	2	/	/
Clc1ccccc1Sc1cnc2ccccc2n1	8.8*	2	1	-3	-6	0
CCOc1ccc(C(=O)/C=C/c2ccccc2C(F)(F)F)cc1	6	0	10	-12	/	/
CCCCCC(=O)N1C[C@@H](n2cc(-c3ccc(F)cc3)nn2)[C@H](O)C[C@@H]1c1ccc(Cl)cc1	11*	-13	15	-4	29*	17*
O=C(CCNc1ccc(Cl)cc1)c1cccs1	2	2	3	0	/	/
C=CCOc1ccc(CNc2nn[nH]n2)cc1	9.1*	1	17	-2	-15	-3
Clc1ccccc1C(c1nnnn1Cc1ccco1)N1CCN(Cc2ccco2)CC1 (centres undefined)	9.2*	-6	13	-6	-15	-1
Cc1ccc(S(=O)(=O)Nc2cccc3c2O[C@H](CN(C)Cc2ccc(-c4ccccc4)cc2)[C@@H](C)CN([C@H](C)CO)C3=O)cc1	13*	4	24*	1	44*	24*
COc1cccc(-c2ccc3ncnc(NCc4ccc5c(c4)OCO5)c3c2)c1	11*	2	16	2	-4	2
O=C(CN1C(=O)S/C(=C\c2ccc(F)cc2)C1=O)Nc1cccc(S(=O)(=O)NCc2ccco2)c1	9.2*	1	9	-5	21*	12*
